# Records with an inconclusive call do not appear. Values without a mark were called inactive. Active and inactive are the calls of the source. The call rests on the fitted dose curve; in most records, active means well fitted inhibition curve with a large enough effect; inconclusive means small, poorly fitted or top-dose-only effect; inactive means flat fitted curve, though single readings scatter.
# Experiment: P-glycoprotein substrates identified in KB-8-5-11 adenocarcinoma cell line, qHTS therapeutic library screen (AID 1346987); further: nearly all actives have a fitted effect of over 65% in size
# Settings: KB-8-5-11 (P-gp overexpressing) viability, CellTiter-Glo, 72 h; series mostly up to 44.5 µM; activity change, negative = cytotoxicity: at the top concentration
# Summary of the method: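 Luminescence from CellTiter-Glo, read 5 min after addition, quantified survival of KB-8-5-11 (P-gp-overexpressing) cells exposed to compounds for 72 h. AC50 was derived from concentration-response curves.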
# On the % scale 0 is the no-effect control and ±100 the full control effect.
Compound,"activity change, negative = cytotoxicity",outcome
CC(=O)OC1CCC2(C)C(CCC3(C)C2CC=C2C4CC(C)(C)CCC4(C)CCC23C)C1(C)C(=O)O (centres undefined),0.336% [at 17.3 µM],
C=C1CC/C=C(/C(=O)O)CCC2C1CC2(C)C (centres undefined),,inactive
C/C=C/C=C/C(=O)OC1CC/C=C/C(O)C(O)C(CCC)OC1=O (centres undefined),-8.22%,
COC(=O)/C=C/c1ccc(O[C@@H]2O[C@H](CO)[C@@H](O)[C@H](O)[C@H]2O)cc1,5.7%,
C[C@H]1CCN2C[C@]34C[C@@]5(C(=O)Nc6c5ccc5c6OC=CC(C)(C)O5)C(C)(C)C3C[C@]12C(=O)N4C (some centres undefined),2.22% [at 17.3 µM],
C=C(C(=O)O)[C@H]1C[C@]2(C)C(=O)CC[C@]23O[C@H]1C[C@@H]3C,3.49%,
C[C@@H]1CC[C@]2(C(=O)O)CC[C@]3(C)C(=CCC4[C@@]5(C)C[C@@H](O)[C@@H](O)C(C)(C)C5CC[C@]43C)C2[C@]1(C)O (some centres undefined),,inactive [at 17.3 µM]
CC(=O)OC/C(=C/C(=O)O)CC[C@@H]1C(C)=CC(=O)[C@@H]2C(C)(C)CCC[C@@]12C,,inactive
O=C(Nc1cc(-c2ccccc2)nn1-c1ccccc1F)c1ccc([N+](=O)[O-])cc1,-21.4%,
O=C(C[C@@H]1C(C(=O)O)=CO[C@@H](O[C@@H]2O[C@H](CO)[C@@H](O)[C@H](O)[C@H]2O)/C1=C\CO)OCCc1ccc(O)c(O)c1,,inactive [at 17.3 µM]
OC[C@H]1O[C@@H](OCc2ccccc2)[C@H](O)[C@@H](O)[C@@H]1O,,inactive
CC(O)CCc1ccc(O[C@@H]2O[C@H](CO)[C@@H](O)[C@H](O)[C@H]2O)cc1 (some centres undefined),2.83%,
COc1cc(/C=C/C(=O)O[C@@H]2O[C@H](CO)[C@@H](O)[C@H](O)[C@H]2O)ccc1O,-2.57%,
CC1(C)CC[C@]2(C(=O)O[C@@H]3O[C@H](CO)[C@@H](O)[C@H](O)[C@H]3O)CC[C@]3(C)C(=CCC4[C@@]5(C)C[C@H](O)[C@H](O[C@@H]6O[C@H](C(=O)O)[C@@H](O)[C@H](O)[C@H]6O)[C@@](C)(CO)C5CC[C@]43C)C2C1 (some centres undefined),-7.52% [at 9.29 µM],
C/C=C(\C)C(=O)OC1C(C)C2(O)C3C=C(C)C(=O)C3CC(CO)=CC2C2C(C)(C)C12OC(C)=O (centres undefined),-29.7% [at 17.3 µM],
C=CC(C)(O)CCC1C(C)(O)CCC2C(C)(C)CCCC21C (centres undefined),-4.2%,
COC1OC(OC)C(O)(CCC2(C)C(C)CCC3(C)C2CC(O)C(O)C32CO2)C1O (centres undefined),3.98% [at 17.3 µM],

Compound,"activity change, negative = cytotoxicity",outcome
Cc1cc(C)c2nc(-c3ccccn3)cc(C(=O)Nc3ccc(S(=O)(=O)Nc4onc(C)c4C)cc3)c2c1,3.65%,
Cc1nnc(-c2sc(NC(=O)[C@H](C(C)C)n3c(=O)[nH]c4ccccc4c3=O)nc2C)o1,6.71%,
O=C(O)[C@H]1Cc2ccccc2CN1,6.15% [at 5.11 µM],
C=C1CCC2C(C)(C)CC(=O)CC2(C)C1CCC(C)CCO (centres undefined),5.78%,
C[C@@H](CC[C@@H]1[C@@]2(C)CCCC(C)(C)C2CC[C@@]1(C)O)CC(=O)O (some centres undefined),9.49%,
NC(=O)C(O[C@@H]1O[C@H](CO[C@@H]2O[C@H](CO)[C@@H](O)[C@H](O)[C@H]2O)[C@@H](O)[C@H](O)[C@H]1O)c1ccccc1 (some centres undefined),4.32% [at 17.3 µM],
C=Cc1cc2oc(-c3ccc(O)c(F)c3)nc2cc1O,,inactive
Cc1cc(O[C@@H]2O[C@H](COC(=O)CC(=O)O)[C@@H](O)[C@H](O)[C@H]2O)c(C(C)C)cc1O,-7.8% [at 17.3 µM],
CCC(C)/C=C(C)/C=C/C1=CC2=C(Cl)C(=O)C(C)(O)C(=O)C2(O)C(OC)O1 (centres undefined),,inactive [at 17.3 µM]
COc1cc(C)c(C(=O)NC2C(C)OC(OC3CCC(C)C4C3C=C(C)C3/C(C)=C\CC/C(C)=C/C5(C)C=C(C(=O)O)C(C)CC56OC(=O)/C(=C(\O)C34C)C6=O)C(O)C2(C)O)c(O)c1 (centres undefined),,inactive [at 9.29 µM]
CCC1(O)CC2c3cc(OC)c(OC)cc3CCN2CC1CC(C)C (centres undefined),-18.2%,
COc1ccc(-n2c(=O)[nH]c3cc(C(=O)NCc4ccc(Cl)cc4)sc3c2=O)nc1OC,5.9%,
Cc1cccc(-c2nn3c(c2-c2ccnc4ccc(C(N)=O)cc24)CCC3)n1,,inactive
C=C(COC(=O)C(C)C)C1Oc2cc(C(C)=O)ccc2C1OC(=O)C(C)C (centres undefined),,inactive
O=C(OCC(O)CO[C@@H]1O[C@H](C(=O)O)[C@@H](O)[C@H](O)[C@H]1O)c1ccccc1 (some centres undefined),,inactive
C/C(=C\CC[C@H](CO)[C@@H]1CC[C@]2(C)C3=C(CC[C@@]12C)[C@@]1(C)CCC(=O)C(C)(C)C1CC3)C(=O)O (some centres undefined),,inactive [at 17.3 µM]
C/C=C(/C)C(=O)OC1C2OC2C2(CO2)C2C3OC(=O)C(C)C3CCC12C (centres undefined),6.03%,

# From PubChem BioAssay (NCATS)
